From PubChem
ROMK mod: human ROMK K+ channel modulation, primary screen | P48048 | Tet-inducible ROMK, thallium flux fluorescence; actives lie on both sides | B-score at 10 µM | 2% of 130,000 active;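 active = signal ratio slope over the read window, or its plate-corrected B-score, at least 3 SD from the plate mean, either direction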;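 note: B-score of the F/F0 ratio slope over 7 to 12 s after thallium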
Target sequence (P48048 whole entry, looked up): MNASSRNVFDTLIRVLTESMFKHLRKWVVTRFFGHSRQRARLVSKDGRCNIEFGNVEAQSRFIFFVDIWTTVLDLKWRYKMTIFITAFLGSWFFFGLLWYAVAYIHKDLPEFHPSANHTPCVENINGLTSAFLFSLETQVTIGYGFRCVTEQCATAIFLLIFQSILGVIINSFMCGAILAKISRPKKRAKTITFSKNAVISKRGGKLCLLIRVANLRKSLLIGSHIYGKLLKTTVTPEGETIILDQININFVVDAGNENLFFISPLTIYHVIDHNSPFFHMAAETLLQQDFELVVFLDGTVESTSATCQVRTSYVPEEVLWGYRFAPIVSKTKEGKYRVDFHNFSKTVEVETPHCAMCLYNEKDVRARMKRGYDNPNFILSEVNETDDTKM
KCC2 mod: modulators of human KCC2 chloride dependent transport; B-score of Tl+ flux slope (higher = more flux/activation; lower = inhibition) at 10 µM; 2.2% of 190,000 active; KCC2 cells, thallium flux FluoZin-2 fluorescence; AID 1456; Q9H2X9;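 active = thallium flux slope and its plate-corrected score both differing from the plate sample mean at a set confidence after two filtering rounds, in either direction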;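 note: slope of fluorescence scaled to starting intensity during 10 to 20 s after thallium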
Insulin prom inh: TRM-6 insulin promoter activity inhibition | TRM-6 cells (human fetal islet line), insulin promoter-eGFP reporter, imaging; reporter expression induced with tamoxifen | inhibition, % at 2 µM | 0.9% of 130,000 active | AID 1273;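 active = inhibition above the mean plus 3 SD, with well images judged a real hit on visual review, cut at about 60% in these data, passing the limit was not always enough; inconclusive = inhibition over the cutoff but images rejected on review; inactive = inhibition not above the cutoff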
Insulin prom up: MIN6 insulin promoter up-regulation; MIN6 insulin promoter-GFP reporter, high-content imaging; active compounds read high; z-score at 5 µM; 0.3% of 190,000 active;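 active = z-score above 3 at 5 µM with at least 500 cells counted in the well; inconclusive = wells under 500 cells, flagged as cytotoxic or low count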
WT yeast gro inh: growth inhibition of WT yeast, mitochondrial fusion screen | mitochondrial fusion phenotypic screen, WT strain | inhibition, % at 10 µM | 2.1% of 190,000 active; in the data active = inhibition above about 58%; tested in S. cerevisiae
L major viab: Leishmania major promastigote growth inhibition; AID 1063; inhibition, % at 10 µM; 9% of 200,000 active; Leishmania major promastigotes, resazurin fluorescence viability; in the data active = inhibition above about 50%;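 note: promastigotes grown with compound for 44 hours at 28 °C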
KCC2 secondary: KCC2 (human) modulation, secondary assay; shares compounds with KCC2 mod; HEK293-KCC2, thallium flux, FluoZin2 fluorescence; active compounds read high; normalised thallium flux (F/F0 slope) at 10 µM; 15% of 3,700 active; AID 1713;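 active = thallium flux slope above the same plate's solvent-only control mean plus 3 SD; inconclusive = the two replicate wells disagree; inactive = no significant difference from solvent-only control wells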
KCC2 bumet counter: thallium flux despite bumetanide block in KCC2 cells, secondary assay 3. shares compounds with KCC2 mod. HEK293-KCC2 + bumetanide/ouabain, thallium flux FluoZin2; active compounds read high. normalized thallium flux at 10 µM. 49% of 3,700 active;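 active = thallium entry rate above the same plate's blocked-transporter control wells by more than 3 SD; inconclusive = the two repeat wells disagree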;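 note: raw slope of fluorescence over initial fluorescence between 10 and 20 s after thallium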
KCC2 secondary2: KCC2 (human) modulation, second secondary assay; shares compounds with KCC2 mod; HEK293-KCC2, thallium flux FluoZin2 fluorescence; actives lie on both sides; F/F0 rise rate, 10–20 s post-thallium; normalized thallium flux at 10 µM; 23% of 3,700 active; AID 1715;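 active = thallium flux slope more than 3 SD above or below the plate's solvent-only control mean, mostly below; inconclusive = the two repeat wells disagreed; inactive = no significant shift from solvent-only controls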;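 note: raw slope with 0.1% DMSO as baseline and bumetanide as block control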
HEK293 Tl flux: counter-screen for KCC2 modulators: effect in parental HEK293 cells | shares compounds with KCC2 mod | thallium flux FluoZin2, ouabain; baseline-ratio fluorescence slope, 10–20 s after thallium | thallium flux rate (normalised fluorescence) at 10 µM | 46% of 3,700 active | AID 1716;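 active = thallium flux rate significantly above the same plate's solvent-only control wells, beyond their mean plus 3 SD; inconclusive = the two replicate wells gave conflicting results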
KCC2 retest ouab: confirmation of human KCC2 modulators with ouabain; HEK293-KCC2, thallium flux FluoZin2 fluorescence; bidirectional: low = inhibitor, high = activator; 48% of 3,700 active; AID 1717; shares compounds with KCC2 mod; raw Tl+ flux slope (below DMSO = inhibition, above = activation) at 10 µM;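 active = thallium flux slope beyond 3 SD from same-plate DMSO control mean in most replicates, usually higher, sometimes lower; inconclusive = repeat tests gave conflicting results; inactive = no significant difference from controls in most replicates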;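 note: slope of initial-normalized fluorescence between seconds 10 and 20 after thallium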
HEK counter2: counter-screen for KCC2 modulators: effect in parental HEK293 cells. shares compounds with KCC2 mod. thallium flux FluoZin-2 fluorescence slope. thallium flux slope at 10 µM. 33% of 3,700 active;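 active = thallium flux slope above the same plate's solvent-control mean plus 3 SD in both duplicate wells; inconclusive = duplicate wells that disagreed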;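 note: run without ouabain in cells lacking the KCC2 cotransporter; slope of fluorescence scaled to its starting value between 10 and 20 s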
* hit, by the source's call; ? = inconclusive; nt = not tested or not shown. Rows were chosen to be rich in hits. Some 12% of all compounds tested hit in one or more screens of this group.

SMILES	ROMK mod	KCC2 mod	Insulin prom inh	Insulin prom up	WT yeast gro inh	L major viab	KCC2 secondary	KCC2 bumet counter	KCC2 secondary2	HEK293 Tl flux	KCC2 retest ouab	HEK counter2
CC(=O)C1=C(C)Nc2ncnn2C1c1cccc(OCc2ccccc2)c1 (stereo not given)	nt	-3.4*	nt	-1.1	11	4	0.0079	0.006	0.032	0.0067	0.018*	0.01
Oc1c(C(c2ccccc2Cl)N2CCCC2)ccc2cccnc12 (stereo not given)	nt	2.9*	nt	-3.3	2	100*	0.017	0.0085*	0.03	0.01*	0.018	0.013*
CC1CCCCN1S(=O)(=O)c1ccc(C(=O)Nc2sccc2C(N)=O)cc1 (stereo not given)	nt	-3.9*	nt	2.1	4	18	0.0057	0.0051	0.029	0.0079	0.018	0.012
O=[N+]([O-])c1cccc(/C=C/C=N/Nc2nc(N3CCCCC3)nc(N3CCCCC3)n2)c1	nt	nt	nt	0.04	53	33	nt	nt	nt	nt	nt	nt
COC(=O)c1sccc1NC(=S)N1CCN(c2ccc(F)cc2)CC1	0.035	-1.9	-93	0.12	53	-7	nt	nt	nt	nt	nt	nt
CC(=O)Nc1ccc(S(=O)(=O)/N=C2/NC(=O)/C(=C\c3ccco3)S2)cc1	-0.71	0.21	25	-0.33	-6	-3	nt	nt	nt	nt	nt	nt
CN(C)S(=O)(=O)c1ccc(C(=O)Nc2ccccc2C(=O)O)cc1	0.37	-4.1*	-53	nt	-17	-6	0.0094	0.0055	0.029	0.0072	0.022	?
CN(C)c1oc(COc2ccccc2F)nc1C#N	-0.46	-0.85	0	-0.11	-13	-6	nt	nt	nt	nt	nt	nt
CCCCCCCCCC(=O)NNC(=O)c1c(O)c2ccccc2n(CC)c1=O	1.7	5.2*	36	-0.32	0	-11	0.0064	0.016*	0.03	0.016*	0.024*	0.015*
CCS(=O)(=O)N1CCN(c2ccc(Cl)cc2[N+](=O)[O-])CC1	-0.63	-1.3	10	0.54	8	-3	nt	nt	nt	nt	nt	nt
COc1ccc(C)cc1-n1nnnc1SCC(=O)Nc1cc(C)on1	-0.12	-0.096	28	nt	-24	-1	nt	nt	nt	nt	nt	nt
Cn1c(SCc2c(Cl)cccc2Cl)nnc1-c1cccs1	nt	-4.6*	nt	-1.5	13	19	0.0076	0.0039	0.027	?	?	0.0093
CSc1sc(-c2n[nH]c(=S)n2C)c2c1C=CCC2	-0.59	4.3*	nt	0.04	nt	nt	0.0085	0.015*	0.03	0.0093*	?	?
Cc1ccc(C(=O)NC(=S)NCc2ccco2)cc1	0.42	19*	-8	-0.51	9	-4	0.014*	0.022*	0.035	0.027*	0.029*	0.016*
O=C(CNC(=O)c1cccs1)NC1=NCCS1	nt	2.9*	52	-0.02	-11	-5	0.0057	0.0049	0.03	0.008	0.019	0.011
Cc1cc(C)cc(-n2c(C)cc(/C=N/NC(=O)CSc3ncccn3)c2C)c1	nt	nt	-13	0.3	5	2	nt	nt	nt	nt	nt	nt
Cc1nc(C)c(C(=O)O)c(-c2ccsc2)c1C(=O)O	-1.1	-0.19	nt	-0.17	nt	nt	nt	nt	nt	nt	nt	nt
COc1ccc(N2CCN(C(=O)/C=C/c3ccco3)CC2)cc1	0.15	-1.3	nt	1.1	1	1	nt	nt	nt	nt	nt	nt
O=C1CC(N(CCc2ccccc2)C(=S)Nc2ccccc2)C(=O)N1c1ccc(F)cc1 (stereo not given)	nt	-0.27	nt	-0.67	nt	nt	nt	nt	nt	nt	nt	nt
O=C(NCCCCc1ccccc1)C1CC(c2cc(C(F)(F)F)cc(C(F)(F)F)c2)=NO1 (stereo not given)	nt	0.45	nt	-0.23	nt	nt	nt	nt	nt	nt	nt	nt
O=C(CCS(=O)(=O)c1ccc(Br)s1)NCc1ccccc1	-0.11	nt	-62	nt	-2	-5	nt	nt	nt	nt	nt	nt
c1ccc(COc2ccccc2CNc2nn[nH]n2)cc1	nt	-1.2	nt	-0.03	5	0	nt	nt	nt	nt	nt	nt
Cc1[nH]n(-c2ccccc2)c(=O)c1C(C[N+](=O)[O-])c1ccccc1Cl (stereo not given)	nt	0.0019	-50	0.19	7	7	nt	nt	nt	nt	nt	nt
Cc1onc(-c2ccccc2Cl)c1C(=O)NCc1ccc(N2CCCC2=O)cc1	nt	nt	-23	nt	nt	17	nt	nt	nt	nt	nt	nt
O=C(NNc1ccc([N+](=O)[O-])cc1)c1ccccc1Cl	-0.56	nt	69	-0.24	27	-11	nt	nt	nt	nt	nt	nt
SMILES	ROMK mod	KCC2 mod	Insulin prom inh	Insulin prom up	WT yeast gro inh	L major viab	KCC2 secondary	KCC2 bumet counter	KCC2 secondary2	HEK293 Tl flux	KCC2 retest ouab	HEK counter2
CCOC(=O)c1c(-c2cccc([N+](=O)[O-])c2)csc1NC(=O)CCCOc1ccccc1	nt	0.017	nt	-0.77	-7	4	nt	nt	nt	nt	nt	nt
CC(C)CC(CC(C)C)=NNC(=O)c1ccc2c(c1)OCO2	-0.092	3.9*	67	nt	-6	-4	0.0061	0.0049	0.029	0.008	0.018	0.0098
COc1ccc(C2C(C#N)=C(N)Oc3cc(C)[nH]c(=O)c32)c(OC)c1OC (stereo not given)	0.6	nt	-7	nt	6	-4	0.0093	0.0063	0.034	0.0088	0.019	0.012
COc1ccc(C(O)c2nccn2C)cc1 (stereo not given)	0.33	0.15	16	0.16	3	-4	nt	nt	nt	nt	nt	nt
CC(Oc1ccccc1F)C(=O)NNC(=O)c1cc2ccccc2o1 (stereo not given)	-0.095	nt	nt	nt	-1	-7	0.0072	0.028*	0.034	0.022*	0.03*	0.016*
Cc1ccccc1C(=O)N1CCN(c2ccc(NC(=S)NC(=O)c3cccs3)cc2)CC1	-0.065	3.2	nt	-0.76	29	21	0.0097	0.015*	0.031	0.0082	0.02	0.011
CCCCCCN1C(=O)C(O)=C(C(C)=O)C1c1ccc(Cl)cc1 (stereo not given)	nt	-3.3*	-4	0.91	-5	-10	0.0093	?	0.03	0.0082	0.014*	0.011
O=C(CCCCCN1C(=O)c2cccc3cccc(c23)C1=O)NC1CCS(=O)(=O)C1 (stereo not given)	-0.62	-0.35	nt	-0.69	nt	nt	nt	nt	nt	nt	nt	nt
O=C(c1cccc([N+](=O)[O-])c1)N1CCN(C/C=C/c2ccccc2)CC1	-0.076	1.1	nt	-0.28	nt	nt	nt	nt	nt	nt	nt	nt
Cc1cc(/C=C2\SC(=S)NC2=O)c(C)n1C1CC1	-0.77	5.6*	-11	3*	-10	0	0.0086	0.029*	0.025*	0.015*	0.025*	0.011*
CCOC(=O)c1c(C)n(C)c2ccc(O)c(CN3CCN(C)CC3)c12	nt	nt	nt	-0.1	-9	-3	nt	nt	nt	nt	nt	nt
